High-throughput results deposited in PubChem BioAssay by National Center for Advancing Translational Sciences (NCATS).
TbPYK inhibitor: T. brucei pyruvate kinase inhibition; TbPYK enzyme, Kinase-Glo Plus ATP luminescence, 45 min; Potency, µM (doses to about 76.8 µM), for the others: at the highest dose activity, negative = inhibition, hits mostly inhibitors; 410,000 compounds, 0.12% hits; also: potency is read from the fitted curve at half-maximal effect; % is scaled to controls: 0 for no effect and ±100 for the full control effect; nearly all actives have a fitted effect of over 50% in size
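Screened from lowest to highest concentration, compounds were pinned into TbPYK/substrate mixtures, and ADP (130 uM final) was added. Plates sat at room temperature for 45 min prior to Kinase-Glo Plus detection by luminescence.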
LmPK inhibitor: LmPK (Leishmania mexicana) enzyme inhibition. Q27686. purified LmPK, Kinase-Glo ATP luminescence, 1 h. Potency, µM (top dose mostly 57.5 µM), inactives show at the highest dose activity change, negative = inhibition, usual class: inhibitors. 290,000 compounds, 0.37% hits. AID 1721; also: potency is read from the fitted curve at half-maximal effect; % is scaled to controls: 0 for no effect and ±100 for the full control effect
Target sequence (Q27686 whole entry, looked up): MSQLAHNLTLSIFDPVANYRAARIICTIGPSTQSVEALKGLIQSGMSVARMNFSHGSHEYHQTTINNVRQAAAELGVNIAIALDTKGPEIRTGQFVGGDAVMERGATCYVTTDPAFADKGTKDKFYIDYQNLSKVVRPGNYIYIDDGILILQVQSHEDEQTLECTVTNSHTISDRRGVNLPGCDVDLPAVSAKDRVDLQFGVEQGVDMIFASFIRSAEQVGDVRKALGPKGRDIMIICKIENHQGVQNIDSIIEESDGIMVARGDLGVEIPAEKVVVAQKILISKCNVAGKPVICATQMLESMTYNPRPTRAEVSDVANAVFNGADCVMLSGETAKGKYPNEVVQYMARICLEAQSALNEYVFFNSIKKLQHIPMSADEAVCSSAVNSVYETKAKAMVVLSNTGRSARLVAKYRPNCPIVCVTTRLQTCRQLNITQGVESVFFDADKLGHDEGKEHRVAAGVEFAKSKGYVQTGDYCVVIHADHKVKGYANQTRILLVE
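Purified LmPK (0.1 nM) with 0.5 mM PEP and 0.1 mM ADP in imidazole buffer pH 7.2 with MgCl2/KCl, 1 h at room temperature. ATP formed was read by luciferase luminescence and normalized to no-enzyme and uninhibited controls.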
Shiga inhibitor: blocks Shiga toxin action in Vero cells; Vero cells, Shiga toxin protein synthesis inhibition reporter; inhibition, % at 38.7 µM; 290,000 compounds, 9.2% hits; in the data active = inhibition mostly above about 28%, no sharp cut-off; inactive = mostly below about 43%; also: 0% is about no effect
SARS PLpro yeast: inhibitors of SARS-CoV papain-like protease in yeast; 330,000 compounds, 0.19% hits; S. cerevisiae expressing SARS-CoV PLpro, growth rescue; Potency, µM (top dose mostly 32.9 µM), without a hit: top-dose activity, positive = growth rescue, most hits filed as activators; AID 485353; calls by dose curve; also: potency is read from the fitted curve at half-maximal effect; 0% is about no effect; nearly all actives have a fitted effect of over 55% in size
Cycloheximide cs: counter-screen hit for Shiga toxin inhibitors, cycloheximide | cell reporter, cycloheximide protein synthesis inhibition counterscreen | max response, % | 300,000 compounds, 12% hits | AID 2314; in the data active = max response mostly above about 13%, no sharp cut-off; inactive = mostly below about 14%; also: read at 38.3 µM for the half of the compounds with a filed dose; 0% is about no effect
NS1 inh: inhibitors of influenza NS1 protein function; Potency, µM (titrated, usually from 46.1 µM), for the others: at the highest dose activity, positive = more growth; 270,000 compounds, 0.4% hits; AID 2326; calls by dose curve; also: potency is read from the fitted curve at half-maximal effect; actives are rising curves; nearly all actives have a fitted effect of over 50% in size
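S. cerevisiae expressing influenza A NS1, grown in glucose, washed, then diluted 1:100 into pH 6.0 -URA galactose medium with 23 nl compound. Growth recovery read as OD600; NS1-free strain serves as control.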
Active calls of the source: *; i = inactive; ? = inconclusive; . = no result shown; [ ] = dose if it differs, or a comment. Only a selection was taken, and hits are over-represented in it overall. Unless noted, calls follow the shape of the dose curve; as a rule, active = well fitted curve in the direction sought with a large enough effect; inconclusive = small, poorly fitted or top-dose-only effect, or another doubt; inactive = no such curve, though single readings can be large; an effect the other way counts as inactive or inconclusive.

SMILES	TbPYK inhibitor	LmPK inhibitor	Shiga inhibitor	SARS PLpro yeast	Cycloheximide cs	NS1 inh
C/C(=N\NC(=O)C(N)=O)c1cccc([N+](=O)[O-])c1	-6%	4%	16	-1%	13	.
O=C(O)CN(CCN(CC(=O)O)CC(=O)O)CCN(CC(=O)O)CC(=O)O	-9%	.	.	.	.	-35%
Cc1ccc(-c2nn(-c3ccccc3)cc2CNCc2ccccc2)cc1	0%	1%	-3	-2%	-4	-3%
N/C(=N\OC(=O)c1ccccc1)c1ccn[nH]1	-25%	-20%	49*	-4%	25*	-11%
COc1ccc(/C=C2/C(=O)N(CC3CCCO3)C(=S)N2C)c(OC)c1 (centres undefined)	-3%	3%	1	5%	-3	-6%
CC1CCCN(C(=O)COc2ccc(-c3ccccc3)cc2)C1 (centres undefined)	0%	4%	40*	-4%	17	.
CCN(CC)c1ccc2c(c1)C(=O)N(C)C2=O	-8%	4%	72*	-5%	33*	-19%
c1ccc2c(-n3cccn3)cccc2c1	1%	-8%	83*	2%	36*	-9%
Cc1ccc(C(=O)NCCN2CCOCC2)c(Cl)c1	5%	-3%	28*	-2%	13*	7%
COCCNC(=O)/C(C#N)=C/C=C/c1ccccc1[N+](=O)[O-]	-9%	5%	21	1%	17*	.
CS(=O)(=O)c1ccc2nc(NC(=O)c3cccc(NS(=O)(=O)c4ccc(F)c(F)c4)c3)sc2c1	-2%	-4%	35	9%	19*	27%
N#CN=CN1CC=C(c2ccc(Cl)cc2)CC1	3%	.	.	.	.	.
Cn1cc(C(=O)O)c(-c2ccc3c(c2)OCCCO3)n1	-4%	0%	-5	1%	-4	-7%
Cc1ccc2oc(-c3ccc(NC(=O)CC(C)C)cc3)nc2c1	1%	-4%	143*	-4%	34*	0%
CC(C)CC(CSc1ccc(Br)cc1)N1CCN(CC(C)C)CCC1=O (centres undefined)	.	.	108*	.	80*	.
O=C(COC(=O)c1ccccc1Cc1ccccc1)Nc1ccc(SC(F)F)cc1	7%	2%	129*	-12%	54*	-33%
CCN(CC)c1ccc(/C=N/N2CCOCC2)c(O)c1	3%	-3%	70*	13%	65*	3%
C#CCn1cnc2c(cnn2-c2ccc(F)cc2)c1=O	1%	.	.	.	.	.
Cc1cccn2c(=O)c3cc(C(=O)NCCN4CCOCC4)n(C)c3nc12	0%	-2%	59*	-2%	37*	-9%
Cc1cc(C(=O)NCCC(c2ccccc2)c2ccccc2)c(C)o1	1%	0%	40	-15%	26*	-7%
O=C1OC(/C=C/c2ccc(Cl)cc2)=NC/1=C/c1ccco1	-3%	-7%	-29	13%	24*	12%
CCSc1ncnc2c1oc1ccccc12	1%	5%	9	11%	2	-35%
CCOC(=O)c1ccc(N2C(=O)c3[nH]nc(-c4ccc(OCC)cc4)c3C2c2cccs2)cc1 (centres undefined)	0%	.	.	.	.	.
O=C1/C(=C/N(C(=O)c2ccco2)c2ccc(Br)cc2)Sc2ccccc21	-6%	-19%	0	-25%	37*	-17%
O=C(Nc1nc(-c2ccc3c(c2)Cc2ccccc2-3)cs1)c1ccccc1	-14%	-2%	13	13%	9	14%
SMILES	TbPYK inhibitor	LmPK inhibitor	Shiga inhibitor	SARS PLpro yeast	Cycloheximide cs	NS1 inh
O=C(CN1CCN(c2ccc(F)cc2)CC1)N(C1CCCC1)C1CCS(=O)(=O)C1 (centres undefined)	-1%	.	.	-9%	.	.
COc1cc(OC)cc(C2=Nn3c(nnc3-c3cccc(OC)c3)SC2)c1	.	.	-2	.	1	.
COc1cccc(CC(=O)N2CCc3nc(-c4ccc(OC)cc4C)c4c(c3C2)CO[C@@H](c2ccccc2)C4)c1	.	-1%[11.5 µM]	.	.	.	.
C(=C\c1ccccc1)/CSc1ccccn1	0%	-8%	93*	-5%	73*	.
CCC(=O)Nc1cccc(-c2nnc(SCC(=O)c3ccccc3)n2C)c1	?	?	81*	7%	36*	-4%
c1ccc(-c2ccc(-c3nc(-c4ccccn4)no3)cc2)cc1	?	14µM*	-6	-35%	-8	-64%
O=[N+]([O-])c1cccc(CSC2=NCCN2S(=O)(=O)c2ccccc2)c1	-5%	-9%	-10	1%	8	1%
COC(=O)N(C)C[C@H]1OCc2cnnn2CCCC(=O)N([C@H](C)CO)C[C@H]1C	6%	.	.	.	.	.
Cc1onc(-c2ccccc2Cl)c1C(=O)OCC(=O)c1ccc[nH]1	-4%	.	.	1%	.	.
Cn1c(-c2ccccc2)cnc1NCc1cc2c(cc1[N+](=O)[O-])OCO2	3%	0%	60*	2%	53*	25%
O=[N+]([O-])c1cccc(S(=O)(=O)NC2CC3CCC2C3)c1 (centres undefined)	1%	14%	.	-1%	-1	-23%
Cc1c(Cc2ccccc2)c(=O)n2c([nH]c3ccccc32)c1C#N	2%	6%	-8	-4%	0	-67%
O=C(Nc1ccon1)c1cc2c(s1)CCCCCC2	-3%	3%	64*	-15%	30*	-42%
COc1ccc2cc3cc(C(=O)N4CCN(c5cccc(C(F)(F)F)c5)CC4)sc3nc2c1	5%	.	.	.	.	.
COc1ccc2ncc(OC(C)=O)cc2c1	-6%	-1%	23	-4%	14*	8%
Cc1cc(=O)oc2cc(NC(=O)CC(N)C(=O)O)ccc12 (centres undefined)	.	.	-4	.	-4	.
Cc1ccc(NC(=O)CN(C)C2CCCCC2)cc1Br	-3%	-3%	11	-1%	7	1%
NS(=O)(=O)c1ccc(CNS(=O)(=O)c2ccc3ccccc3c2)cc1	1%	-11%	-32	-8%	2	15%
Cc1cccc(-c2nc3scc(CCNS(=O)(=O)c4ccc(Oc5ccccc5)cc4)n3n2)c1	-10%	.	.	.	.	.
NC(N)=N/N=C/c1cc([N+](=O)[O-])ccc1O	-6%	-2%	11	?	12*	-11%
Cc1ccc(C)c(CNC(=O)c2sc3ncnc(N(C)C4CCCCC4)c3c2C)c1	-2%	.	.	.	.	.
Cc1cccc(NC2SC(=O)N(c3ccccc3)C2=O)c1 (centres undefined)	-10%	-13%	71*	-1%	53*	7%
COc1ccc(Cc2nnc(NC(=O)c3cccc([N+](=O)[O-])c3)s2)cc1	-12%	-1%	32	1%	23*	4%
O=C(COC(=O)c1ccc2ccccc2n1)c1ccccc1	-1%	5%	52	2%	46*	.
Cc1c(Cl)cccc1NC(=O)CSc1nc(=O)n(Cc2cccnc2)c2c1CCC2	3%	.	.	.	.	.
CC(C)Oc1ccc(/C(O)=C2/C(=O)C(=O)N(CCN(C)C)C2c2cccs2)cc1 (centres undefined)	-9%	-1%	74*	-1%	18*	-4%
O=C(/C=C/c1ccco1)Nc1ccc(Cl)c(-c2nc3cc(Cl)ccc3o2)c1	3%	.	.	.	.	.
Cc1ccc(OCc2nc(-c3ccccc3)no2)cc1	-23%	-5%	84*	2%	45*	-9%
